For 6 compounds, residual activity results are on record in ChEMBL document CHEMBL2218924, “A broad activity screen in support of a chemogenomic map for kinase signalling research and drug discovery” (Biochem J, 2013).

Structures are written as SMILES.

Experiment [1] has as its target Mast/stem cell growth factor receptor Kit (Homo sapiens) (UniProt P10721). The following applies: at 1 µM.
For experiment [2] the target is unchanged. Conditions: at 10 µM.
Experiment [3] deals with Proto-oncogene tyrosine-protein kinase Src (Homo sapiens) (UniProt P12931). Conditions: at 1 µM.
For experiment [4] the target is unchanged. The following applies: at 10 µM.
Experiment [5] deals with Serine/threonine-protein kinase mTOR (Homo sapiens) (UniProt P42345). The following applies: at 1 µM.
For experiment [6] the target is unchanged. Conditions: at 10 µM.
Experiment [7] shares this target. The following applies: at 1 µM. The source holds these as a separate data set.
For experiment [8] the target is unchanged. Conditions: at 10 µM. The source holds these as a separate data set.
For experiment [9], the target named is Ribosomal protein S6 kinase beta-1 (Homo sapiens) (UniProt P23443). The following applies: at 1 µM.
For experiment [10] the target is unchanged. Conditions: at 10 µM.
For experiment [11], the target named is Serine/threonine-protein kinase Nek6 (Homo sapiens) (UniProt Q9HC98). Conditions: at 1 µM.
Experiment [12] has the same target. Conditions: at 10 µM.
Experiment [13] addresses Serine/threonine-protein kinase Nek7 (Homo sapiens) (UniProt Q8TDX7). The following applies: at 1 µM.
The target is the same in experiment [14]. Conditions: at 10 µM.
Experiment [15] concerns the target T1, Serine/threonine-protein kinase NLK (Homo sapiens) (UniProt Q9UBE8).
T1 sequence (whole entry): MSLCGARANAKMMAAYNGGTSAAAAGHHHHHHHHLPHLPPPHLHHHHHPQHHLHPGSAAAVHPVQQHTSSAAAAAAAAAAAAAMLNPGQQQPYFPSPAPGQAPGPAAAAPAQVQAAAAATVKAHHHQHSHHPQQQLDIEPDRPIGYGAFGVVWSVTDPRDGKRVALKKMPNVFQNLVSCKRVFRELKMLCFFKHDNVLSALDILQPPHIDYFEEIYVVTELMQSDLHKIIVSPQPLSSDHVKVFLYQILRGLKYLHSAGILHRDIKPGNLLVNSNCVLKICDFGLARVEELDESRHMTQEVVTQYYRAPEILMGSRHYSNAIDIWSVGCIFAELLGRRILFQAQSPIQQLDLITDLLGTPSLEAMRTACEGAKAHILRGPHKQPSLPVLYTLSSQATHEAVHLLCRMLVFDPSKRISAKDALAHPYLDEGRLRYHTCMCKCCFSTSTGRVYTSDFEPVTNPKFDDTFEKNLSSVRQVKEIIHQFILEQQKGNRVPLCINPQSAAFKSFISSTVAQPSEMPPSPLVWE
Conditions: at 1 µM.

In experiment [16] the target is T1, Serine/threonine-protein kinase NLK (Homo sapiens). The following applies: at 10 µM.
For experiment [17], the target named is Serine/threonine-protein kinase PAK 2 (Homo sapiens) (UniProt Q13177). The following applies: at 1 µM.
For experiment [18] the target is unchanged. Conditions: at 10 µM.
The target of experiment [19] is T2, Eukaryotic elongation factor 2 kinase (Homo sapiens) (UniProt O00418).
T2 sequence (whole entry): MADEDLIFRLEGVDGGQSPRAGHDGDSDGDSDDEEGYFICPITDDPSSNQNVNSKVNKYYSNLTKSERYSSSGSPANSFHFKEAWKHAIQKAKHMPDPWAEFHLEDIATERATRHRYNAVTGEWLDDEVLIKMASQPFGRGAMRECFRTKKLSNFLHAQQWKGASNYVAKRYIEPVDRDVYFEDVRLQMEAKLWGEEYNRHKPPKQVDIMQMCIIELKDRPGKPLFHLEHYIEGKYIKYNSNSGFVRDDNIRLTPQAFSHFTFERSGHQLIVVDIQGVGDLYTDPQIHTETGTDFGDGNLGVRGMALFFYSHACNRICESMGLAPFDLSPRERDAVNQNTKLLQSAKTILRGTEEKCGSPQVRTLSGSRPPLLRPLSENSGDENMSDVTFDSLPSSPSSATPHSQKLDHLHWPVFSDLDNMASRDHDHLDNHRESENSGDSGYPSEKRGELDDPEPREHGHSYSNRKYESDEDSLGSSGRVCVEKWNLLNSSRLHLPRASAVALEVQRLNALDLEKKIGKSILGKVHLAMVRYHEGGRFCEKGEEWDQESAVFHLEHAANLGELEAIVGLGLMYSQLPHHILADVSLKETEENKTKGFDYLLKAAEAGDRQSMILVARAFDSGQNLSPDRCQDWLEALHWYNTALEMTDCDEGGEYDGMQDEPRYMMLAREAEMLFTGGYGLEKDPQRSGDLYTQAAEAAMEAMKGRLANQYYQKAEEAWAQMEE
The following applies: at 1 µM.

Experiment [20] concerns the target T2, Eukaryotic elongation factor 2 kinase (Homo sapiens). The following applies: at 10 µM.

Serine/threonine-protein kinase Nek7 (Homo sapiens), sequence (Q8TDX7 whole entry, looked up): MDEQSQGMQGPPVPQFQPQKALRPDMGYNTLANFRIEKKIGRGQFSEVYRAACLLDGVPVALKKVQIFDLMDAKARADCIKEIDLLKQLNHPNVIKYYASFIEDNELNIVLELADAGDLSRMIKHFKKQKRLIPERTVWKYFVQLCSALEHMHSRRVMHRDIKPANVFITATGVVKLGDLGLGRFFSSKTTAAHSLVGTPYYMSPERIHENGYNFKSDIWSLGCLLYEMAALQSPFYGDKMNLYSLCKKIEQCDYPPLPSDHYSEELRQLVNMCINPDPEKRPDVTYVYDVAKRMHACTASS
Ribosomal protein S6 kinase beta-1 (Homo sapiens), sequence (P23443 whole entry, looked up): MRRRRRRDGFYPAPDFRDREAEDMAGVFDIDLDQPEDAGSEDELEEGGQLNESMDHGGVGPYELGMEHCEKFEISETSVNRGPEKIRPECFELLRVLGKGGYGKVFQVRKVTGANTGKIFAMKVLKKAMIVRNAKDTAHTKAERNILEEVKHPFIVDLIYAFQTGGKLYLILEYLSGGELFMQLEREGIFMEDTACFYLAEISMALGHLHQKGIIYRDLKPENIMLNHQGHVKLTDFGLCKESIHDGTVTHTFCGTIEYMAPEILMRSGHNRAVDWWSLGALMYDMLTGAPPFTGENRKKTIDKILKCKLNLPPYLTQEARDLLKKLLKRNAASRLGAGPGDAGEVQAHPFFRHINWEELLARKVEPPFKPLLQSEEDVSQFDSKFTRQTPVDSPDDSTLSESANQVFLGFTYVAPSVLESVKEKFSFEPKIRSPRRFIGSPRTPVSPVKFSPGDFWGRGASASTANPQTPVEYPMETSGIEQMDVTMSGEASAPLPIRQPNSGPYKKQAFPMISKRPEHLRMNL
Proto-oncogene tyrosine-protein kinase Src (Homo sapiens), sequence (P12931 2-536 limits assumed): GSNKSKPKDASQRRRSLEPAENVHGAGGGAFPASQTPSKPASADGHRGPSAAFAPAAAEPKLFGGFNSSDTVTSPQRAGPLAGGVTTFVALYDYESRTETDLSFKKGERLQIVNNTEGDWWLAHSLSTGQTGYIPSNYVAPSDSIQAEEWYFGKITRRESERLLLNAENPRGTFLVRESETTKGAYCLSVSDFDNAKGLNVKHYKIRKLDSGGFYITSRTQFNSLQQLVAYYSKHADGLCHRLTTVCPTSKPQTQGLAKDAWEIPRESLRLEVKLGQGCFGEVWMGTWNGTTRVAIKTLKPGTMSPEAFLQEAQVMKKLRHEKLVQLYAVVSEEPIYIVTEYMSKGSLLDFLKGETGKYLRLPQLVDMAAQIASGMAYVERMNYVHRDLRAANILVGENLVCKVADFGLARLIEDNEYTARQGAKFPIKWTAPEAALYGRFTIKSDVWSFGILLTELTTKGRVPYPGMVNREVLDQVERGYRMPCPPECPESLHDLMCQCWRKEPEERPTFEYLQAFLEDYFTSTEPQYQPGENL
Mast/stem cell growth factor receptor Kit (Homo sapiens), sequence (P10721 whole entry): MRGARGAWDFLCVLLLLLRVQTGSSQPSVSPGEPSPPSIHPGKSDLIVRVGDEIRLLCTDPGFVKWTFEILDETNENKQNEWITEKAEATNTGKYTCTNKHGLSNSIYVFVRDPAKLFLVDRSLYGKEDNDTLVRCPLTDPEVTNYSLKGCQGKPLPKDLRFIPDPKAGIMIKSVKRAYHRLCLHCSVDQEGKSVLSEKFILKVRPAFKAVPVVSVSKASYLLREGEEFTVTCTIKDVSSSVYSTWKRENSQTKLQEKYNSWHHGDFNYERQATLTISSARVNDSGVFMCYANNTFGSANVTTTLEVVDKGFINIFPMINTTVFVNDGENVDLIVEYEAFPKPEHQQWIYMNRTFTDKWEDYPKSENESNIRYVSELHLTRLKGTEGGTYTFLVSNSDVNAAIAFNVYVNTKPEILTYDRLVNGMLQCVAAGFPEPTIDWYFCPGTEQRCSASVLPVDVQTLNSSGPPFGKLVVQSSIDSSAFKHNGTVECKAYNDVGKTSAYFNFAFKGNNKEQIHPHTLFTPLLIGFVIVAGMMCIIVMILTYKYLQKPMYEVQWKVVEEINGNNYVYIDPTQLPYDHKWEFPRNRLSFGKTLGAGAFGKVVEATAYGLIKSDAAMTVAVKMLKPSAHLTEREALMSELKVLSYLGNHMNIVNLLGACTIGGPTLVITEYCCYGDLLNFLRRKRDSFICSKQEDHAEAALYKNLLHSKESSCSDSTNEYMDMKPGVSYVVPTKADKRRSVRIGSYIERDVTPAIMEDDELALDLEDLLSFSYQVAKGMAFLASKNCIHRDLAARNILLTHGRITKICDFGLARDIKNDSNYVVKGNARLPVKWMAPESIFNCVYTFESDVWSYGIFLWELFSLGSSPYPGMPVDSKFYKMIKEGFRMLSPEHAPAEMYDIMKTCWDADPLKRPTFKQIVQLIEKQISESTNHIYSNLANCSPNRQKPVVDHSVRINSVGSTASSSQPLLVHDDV
Serine/threonine-protein kinase Nek6 (Homo sapiens), sequence (Q9HC98 whole entry): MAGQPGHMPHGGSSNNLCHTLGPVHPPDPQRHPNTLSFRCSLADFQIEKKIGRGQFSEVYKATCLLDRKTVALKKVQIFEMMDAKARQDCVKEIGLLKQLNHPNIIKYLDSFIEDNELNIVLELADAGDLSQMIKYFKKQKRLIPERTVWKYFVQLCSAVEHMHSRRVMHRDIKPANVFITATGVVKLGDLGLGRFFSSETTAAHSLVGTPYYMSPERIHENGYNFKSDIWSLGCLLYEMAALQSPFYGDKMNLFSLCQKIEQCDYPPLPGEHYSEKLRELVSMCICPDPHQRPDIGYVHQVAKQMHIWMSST
Serine/threonine-protein kinase PAK 2 (Homo sapiens), sequence (Q13177 whole entry): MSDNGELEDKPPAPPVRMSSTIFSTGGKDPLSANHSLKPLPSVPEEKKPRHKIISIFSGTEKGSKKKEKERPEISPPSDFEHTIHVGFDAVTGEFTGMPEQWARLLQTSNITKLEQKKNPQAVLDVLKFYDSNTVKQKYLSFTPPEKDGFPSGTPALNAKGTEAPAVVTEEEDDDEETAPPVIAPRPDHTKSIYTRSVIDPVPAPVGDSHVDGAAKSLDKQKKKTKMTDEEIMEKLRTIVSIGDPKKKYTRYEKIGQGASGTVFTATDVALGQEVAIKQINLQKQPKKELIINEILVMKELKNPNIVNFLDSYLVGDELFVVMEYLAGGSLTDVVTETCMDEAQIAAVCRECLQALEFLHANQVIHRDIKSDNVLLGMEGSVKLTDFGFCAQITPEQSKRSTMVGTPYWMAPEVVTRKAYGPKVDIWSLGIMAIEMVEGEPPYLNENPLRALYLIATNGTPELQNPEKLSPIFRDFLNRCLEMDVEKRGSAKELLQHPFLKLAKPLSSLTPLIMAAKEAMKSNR

For `CO[C@H]1[C@@H](OC)C[C@H](C)[C@@H](OC)C2=CC(=O)C=C(NC(=O)/C(C)=C/C=C/[C@H](OC)[C@@H](OC(N)=O)/C(C)=C/[C@@H]1C)C2=O`, the residual activity in experiment [1] is 104%; in [2] it was 98%; in [3], 101%; in experiment [4] it was 92%; in experiment [5], 95%; in [6], 103%. Moreover, the residual activity was 77% in [7]; 89% in experiment [8]; 75% in experiment [9]; 43% in [10]; 103% (inactive) in [11]; 112% in experiment [12]. Also, the residual activity in experiment [13] was 89% (inactive); in experiment [14], 76% (inactive); in experiment [15], 110%; in experiment [16] it was 83%; in experiment [17] it was 108%; in experiment [18], 83%.
For `Cc1cc2ncc(-c3ccccc3)nc2cc1C`, the residual activity turned out to be 86% in [1]; 70% in [2]; 83% in experiment [3]; 99% in [4]; 93% in experiment [5]; 100% in experiment [6]. Also, the residual activity in experiment [7] was 70%; in [8], 83%; in experiment [9], 80%; in experiment [10], 52%; in experiment [11], 104% (inactive); in [12], 102%. Further, the residual activity in experiment [13] is 106% (inactive); in experiment [14], 101% (inactive); in [15], 105%; in [16], 91%; in [17], 97%; in experiment [18], 94%.
On to `O=C1Nc2cc(Br)ccc2/C1=C1/Nc2ccccc2/C1=N\O`, for which the residual activity was 18% in experiment [1]; 21% in experiment [2]; 2% in experiment [3]; 3% in experiment [4]; 94% (inactive) in experiment [19]; 89% in [20]. Besides, the residual activity in experiment [5] came to 76%; in experiment [6], 76%; in experiment [7] it was 119%; in experiment [8], 82%; in [9] it was 30%; in experiment [10], 29%. Besides, the residual activity in experiment [11] was 108% (inactive); in [12] it was 106%; in [13] it was 102% (inactive); in [14], 85% (inactive); in experiment [15] it was 79%; in experiment [16], 85%. Besides, the residual activity came out at 75% in [17] and 88% in experiment [18].
Take `CCOc1cc2ncnc(Nc3cccc(Br)c3)c2cc1OCC`: the residual activity was found to be 108% in experiment [1]; 101% in experiment [2]; 53% in [3]; 14% in experiment [4]; 110% in experiment [5]; 106% in experiment [6]. Besides, the residual activity in [7] is 94%; in experiment [8], 100%; in experiment [9] it was 109%; in experiment [10] it was 54%; in experiment [11] it was 112% (inactive); in experiment [12] it was 125%. For the same compound, the residual activity was 102% (inactive) in [13]; 101% (inactive) in [14]; 78% in experiment [15]; 34% in experiment [16]; 102% in [17]; 75% in experiment [18].
As to `CC(C)n1cnc2c(NCc3ccccc3)nc(NCCCO)nc21`, the residual activity is 111% in experiment [1]; 98% in experiment [2]; 100% in experiment [3]; 86% in experiment [4]; 108% (inactive) in experiment [19]; 98% in experiment [20]. Also, the residual activity worked out at 109% in [5]; 114% in experiment [6]; 116% in [7]; 104% in [8]; 105% in experiment [9]; 100% in [10]. Also, the residual activity in experiment [11] was 107% (inactive); in experiment [12] it was 115%; in experiment [13], 101% (inactive); in experiment [14], 95% (inactive); in experiment [15] it was 95%; in [16], 86%. Besides, the residual activity in [17] came to 106%; in experiment [18], 100%.
On to `Oc1n[nH]c2nnc(-c3c(-c4ccccc4)nn4ccccc34)cc12`, for which the residual activity amounted to 94% in experiment [1]; 104% in [2]; 95% in experiment [3]; 87% in experiment [4]; 97% in experiment [5]; 76% in experiment [6]. Moreover, the residual activity was 102% in [7]; 76% in experiment [8]; 106% in [9]; 96% in experiment [10]; 103% (inactive) in experiment [11]; 110% in experiment [12]. Besides, the residual activity in [13] was 100% (inactive); in experiment [14], 96% (inactive); in experiment [15], 90%; in [16], 86%; in experiment [17] it was 94%; in experiment [18], 99%.
